The whole screen tested about 69,000 compounds, of which about 8,600 (12%) showed an effect of 50% or more. The list comes from a sample in which strong results are over-represented; it also holds similar structures and randomly drawn compounds.

In the test the test system is Plasmodium berghei. Put plainly: Screen against P. berghei liver stage (PbLuc), transformed with Luciferase, at 10uM. Type of test: functional, HepG2. As to conditions: tested at 10 uM.
For `O=C(Cc1cn2ccsc2n1)N(Cc1ccco1)CC1CCCO1` (stereo not drawn), the INHIBITION is given as 7.21%. The value for `CN1CC2(CCCN(c3nc(N)nc4c3CCCC4)C2)OC1=O` (stereo not drawn) was 45.6%; that for `Cc1nn(C)c(N2CCOCC2)c1CNCc1ccc(N(C)C)nc1` was 51.1%. As for `Cc1ccc(CN2CC[C@H]3[C@H]2CCN3S(C)(=O)=O)s1`, the figure is 58.7%; as for `CCc1c(C)nc2cc(C3CCN(Cc4cccnc4)C3)nn2c1O` (stereo not drawn), -33.4%. As for `COc1c(CNCCNC(=O)c2cccs2)c(C)nn1C`, the figure is -79.3%; as for `Cc1nncn1CCN1C(=O)CC2(CCCC2)CC1=O`, -23.3%; as for `Cc1cc(N2CCN(Cc3ccnn3C)CC2)cc(C2CCCN2)n1` (stereo not drawn), 37.45%. `Cc1noc(CS(=O)(=O)C(C)C(=O)N(C)c2ccccc2)n1` (stereo not drawn): the INHIBITION is listed as 50.8%. As for `O=C(N1CCOCC1)[C@@]12CCO[C@@H]1CCN(C1CCCCC1)C2`, the figure is 0.542%; as for `CC(Cc1ccco1)NC(=O)CCn1cccn1` (stereo not drawn), 38.6%. As for `CC(=O)c1cnc(N(C)Cc2cnc3ccccc3n2)nc1C`, the figure is 62.7%; as for `O=C(NCC1Cn2nnc(-c3ccsc3)c2CO1)N1CCCC1` (stereo not drawn), 2.26%. For `COCCC(Cc1cccc(Br)c1)C(N)=O` (stereo not drawn), the INHIBITION was determined as 25.3%. As for `Cc1ncc2c(n1)CN(Cc1nc(-c3ccsc3)no1)CC2`, the INHIBITION turned out to be 21%. The value for `CC(=O)c1c(F)cccc1NCC(O)C(C)(C)C` (stereo not drawn) was 30.5%; that for `COc1ccc(C(C)NS(=O)(=O)c2ccc3c(c2)CCC(=O)N3)cc1F` (stereo not drawn) was 20.2%; that for `CCC(C(=O)NCCc1coc(-c2ccc(C)cc2)n1)N(C)C` (stereo not drawn) was 10.5%. The value for `CCc1n[nH]c(C2CN(C(=O)c3ncoc3CC)CCO2)n1` (stereo not drawn) was -19.9%; that for `COc1ccc2c(C(=O)N(C)C)cc(-c3cnc(N)nc3)nc2c1` was 15.7%; that for `COCc1cc(N2CCN(c3ccc(Cl)cn3)CC2)n2nccc2n1` was 54.5%. As for `O=C(O)c1cc2c(nc1O)CC(c1cccs1)CC2=O` (stereo not drawn), the figure is -6.32%; as for `CCC(CO)N(Cc1ccsc1)Cc1ccccc1C#N` (stereo not drawn), 37.6%; as for `N#CCCN(CC1CCCO1)C(=O)c1ccc2nonc2c1` (stereo not drawn), 2.59%.

As to `COC(=O)C1C=CCN1C(=O)c1cc(COc2ccccc2)[nH]n1` (stereo not drawn), the INHIBITION turned out to be 9.41%. The value for `CCc1nc(CNC(C)c2cccc(N3CCCC3=O)c2)cs1` (stereo not drawn) was 10.8%; that for `CCCc1noc(CN2CCCC2c2noc(C3CC3)n2)n1` (stereo not drawn) was 40.9%. As for `O=C(CCCc1cn[nH]c1)N1C[C@@H](CN2CCCCCC2)[C@@H](CO)C1`, the figure is 52.2%; as for `O=C1COC2(CCN(CC3CCOCC3)CC2)CN1Cc1ccccn1`, 27.4%.

`Cc1ccc2c(n1)N(CCN(C)C)CCN(Cc1c(C)noc1C)C2`: the INHIBITION was determined as 42.6%.

Take `O=C1N(Cc2cccc(F)c2F)CCCC1(O)CNCC1CCCCC1` (stereo not drawn): the INHIBITION stood at 69.1%. As for `O=C(Nc1cc2c(cc1Br)OCCO2)NC1CCS(=O)(=O)C1` (stereo not drawn), the figure is 11.8%; as for `Cc1noc(C)c1CN1CC[C@H]2C[C@H](c3ccncn3)O[C@@H]2C1`, 34.6%; as for `Cc1cc(CN(C)Cc2ncc(C(C)(C)C)o2)no1`, -30.5%. The value for `OCC1CCCN1c1cc(NCCc2nccs2)ncn1` (stereo not drawn) was -0.71%; that for `Cc1cccc(-c2ccc(C(=O)NCCN3CCOCC3)c(=O)[nH]2)c1` was 68.6%. The value for `Cc1cc(F)cc(NC(=O)N(C)CC(C)(CO)CO)c1` was -31.38%. Take `CCCNC(=O)NC(=O)CN1C=Nc2ccccc2S1(=O)=O`: the INHIBITION turned out to be -3.7%.

Consider `Cc1nc(-c2cccnc2)ncc1C(=O)N1CCCCC(N)C1` (stereo not drawn), for which the INHIBITION is 55.6%. The value for `Cc1nn(C)c2nc3c(c(C(=O)/N=c4\[nH]nc(C(C)C)s4)c12)CCC3` was 7.83%; that for `Cc1nc(Nc2ncccn2)cc(C2CN(C(=O)c3cccnc3)C2)n1` was 37.6%. For the compound `CCN1C(=O)CCCC12CCCN(C(=O)c1ccncc1F)C2` (stereo not drawn), the INHIBITION is on record as 51.4%. The value for `Cc1cnn(CCNCC(=O)N(C)C(C)c2ccccc2)c1` (stereo not drawn) was 19.7%. Turning to `CCc1c(C)nc2ccccc2c1N1CCC(O)CC1`, the INHIBITION was determined as 24.4%.

Consider `Cc1ccc2c(c1)C1(CCNCC1)CC2OCC1CC1` (stereo not drawn), for which the INHIBITION is reported as -26.5%.

For `Cc1cc(CN2CCN(C(c3ccccc3)c3ccccc3)CC2)no1`, the INHIBITION is listed as 85.4%. The value for `Cc1nc(CN2CCOC(Cn3cncn3)C2)nc2ccccc12` (stereo not drawn) was 21.1%. `Cc1cc(C)n(-c2ccc(CNCc3ccc(F)c(F)c3)cn2)n1`: the INHIBITION came out at 13.05%. In the case of `O=C(CCN1CCCC1)N1CC[C@@H](c2ccc3ccccc3c2)[C@H](O)C1`, the INHIBITION worked out at 52.2%. The value for `COC(=O)c1cccc(S(=O)(=O)NC(=O)COC2CCCCC2)c1` was 38.8%; that for `CCn1cc(NC(=O)N2CCN(CCSc3ccccc3)CC2)cn1` was -32.35%. As for `CCn1cc2c(n1)CN(Cc1ccc(F)cc1)CC2COCC1CC1` (stereo not drawn), the figure is 70.7%; as for `Cc1cccc(C(=O)N2CC[C@H]3C[C@@H](C)O[C@@H]3C2)n1`, 7.31%; as for `Cc1cccc(-n2cnc(Cl)c2CO)c1`, 28%. With `Cc1occc1CNC(=O)C1(C)CCCN(C(=O)c2ccccc2)C1` (stereo not drawn), the INHIBITION is recorded as 58.3%. The value for `Cc1cnc(C(=O)N2CCC3(CCN(Cc4ccccn4)C3=O)C2)cn1` (stereo not drawn) was -39.2%; that for `CN(Cc1ccccc1)c1ncccc1CNC1CCCC1` was 20.4%; that for `CS(=O)(=O)Cc1nc(CN2CCc3ccccc3CC2)cs1` was 56.5%.

`Cc1cccc2c1cnn2CCCNC(=O)C(C)C`: the INHIBITION is on record as 0.139%. As for `CC(=O)N1CCOC(c2c(C(=O)NC(C)(C)C)sc3ccccc23)C1` (stereo not drawn), the figure is -84.7%; as for `COc1ccc(CN2C[C@@H]3C(CC(=O)N4CCCC4)[C@@H]3C2)cc1` (stereo partly drawn), 17.4%.

Consider `CCCc1nc(NCCCn2ccnc2)c2c(n1)c(C)nn2CC`, for which the INHIBITION came out at 17.7%. As for `CCNc1nc2c(s1)C(=O)CN(C(=O)NCCc1ccccc1)C2`, the INHIBITION was 24.4%. As for `CN(C)C(=O)N1CCC(C(=O)N2CCOC(CC3CCCCC3)C2)CC1` (stereo not drawn), the figure is 22.2%; as for `CCOc1cc(CNC(=O)C(C#N)c2nc(C)cs2)ccc1OC(F)F` (stereo not drawn), 42.8%; as for `CCc1nc(CN2CCCN(C(=O)COC)CC2)cs1`, -61.4%.

Regarding `Cc1nc(CN2CCCC(Cn3cncn3)C2)nc2ccccc12` (stereo not drawn), the INHIBITION stood at 29.95%. The value for `O=C(Nc1cn[nH]c1)NC1CCN(c2ccccc2OC(F)F)C1` (stereo not drawn) was 29.8%.

As to `CCn1cc(NC(=O)C2CCN(Cc3nc(C)c(C)s3)CC2)cn1`, the INHIBITION was determined as 55.6%.

On to `O=C(CN1CCCC(Cn2cncn2)C1)NCc1ccccc1F` (stereo not drawn), for which the INHIBITION amounted to 19.4%. The value for `CC(C)CCc1n[nH]c(C(=O)O)c1Br` was 11.7%; that for `CN(Cc1ccncn1)C(=O)C1(Oc2ccc(Cl)cc2)CCNCC1` was 53.3%; that for `COCCN(Cc1cccnc1)S(=O)(=O)c1cccc(F)c1F` was 29.4%. The value for `COCC(=O)N1CCC(c2csc(NC(C)=O)n2)CC1` was 17.1%; that for `COCCN1CCC(C(=O)c2cc(F)ccc2F)CC1` was 5.03%; that for `CC(C)c1nc2c(n1C)CCN(CC(=O)Nc1nncs1)C2` was -12.2%.

Consider `CCc1noc(CN2CCCN(Cc3cccs3)CC2)n1`, for which the INHIBITION is recorded as -47.6%.

As to `CNc1nc(CNC(=O)Nc2cccc(OC)c2)cs1`, the INHIBITION came to 23.5%. The value for `Cc1cnc(N2CC[C@H]3[C@@H]2CCC(=O)N3c2ccccc2)nc1` was 2.7%. The value for `CC(C)(C)CN1CCC(c2nnc(Cn3ccnc3)n2C2CC2)CC1` was 38%; that for `COCCN1CCc2ccccc2NCCC1=O` was 16.9%. As for `COCCNC(=O)Nc1cccc(COCCOC(C)C)c1`, the figure is 18.6%. With `CN(Cc1cn2c(n1)CN(CC1CCOC1)CC2)Cc1ccco1` (stereo not drawn), the INHIBITION turned out to be 53.2%. The value for `CCOCCCC(=O)NCC(c1ccccc1)N1CCc2sccc2C1` (stereo not drawn) was 27.6%; that for `COc1cccc(C(=O)NC(CC(=O)O)c2cccs2)c1OC` (stereo not drawn) was -7.31%; that for `CC(=O)NC1CCN(c2ccnc(C3CCNCC3)c2)CC1` was 2.55%. The value for `COc1ccnc(N2CCN(C(=O)c3ccn(C)c(=O)c3)CC2)n1` was -21.8%. For the compound `CCCc1nnc2sc(-c3cc(C(C)C)n[nH]3)nn12`, the INHIBITION is reported as 35.7%. Turning to `COc1cc(CNCC2CN(C3CC3)CCO2)cc(OC)c1` (stereo not drawn), the INHIBITION worked out at -18.3%. As for `O=C(c1cccnc1N1CCOC(c2ccc(Cl)cc2)C1)N1CCCC1` (stereo not drawn), the figure is 45.1%.

For `Cc1nsc2ncc(C(=O)N3CCCC3c3cnn(C)c3)cc12` (stereo not drawn), the INHIBITION amounted to 19.2%. Consider `CCN(C(=O)CN1CCCN(c2nc(C)ns2)CC1)C1CC1`, for which the INHIBITION is 68.5%.

`CCc1ccc(NC(=O)N2C[C@@H]3C[C@H](C(=O)N4CCCC4)[C@H](C2)O3)cc1`: the INHIBITION is listed as 45.4%. As for `O=C1NCCN2CCN(C(=O)Nc3ccc(-c4ccccc4)cc3)CC12` (stereo not drawn), the figure is 18.6%; as for `Cc1cc(-c2cnc(N3CCCCCC3)nc2-c2cccnc2C)on1`, 59.3%. As for `CC[C@H](C)Nc1ncc(-c2ccn(C3CCN(C(C)=O)CC3)n2)cn1`, the figure is 24.8%. As for `O=C(CS(=O)(=O)Cc1cc(Cl)c2c(c1)OCO2)N1CCCC1`, the figure is 21%.

Consider `Cc1ccc(C#N)c(N2CCC(c3nccn3Cc3cscn3)CC2)n1`, for which the INHIBITION stood at 23.9%. The value for `OC(c1ccccn1)C1CCN(Cc2cc3n(n2)CCCNC3)CC1` (stereo not drawn) was 51.2%; that for `CC(C)OCc1ccccc1CNC(=O)C(C)S(=O)(=O)C(C)C` (stereo not drawn) was 3.84%; that for `CCc1cc(NCc2ccccc2CN2CCCC2)n2ncnc2n1` was 11.1%. The value for `Cc1nc(CN2CCN(c3ccc(SC(C)C)nn3)CC2)cs1` was -4.13%; that for `O=C(CN1CCOCC1)N1CCC2(CCCN(C3CCOCC3)C2=O)C1` (stereo not drawn) was -9.02%.

(Values after ChEMBL document CHEMBL4513216, “Probing the Open Global Health Chemical Diversity Library for Multistage-Active Starting Points for Next-Generation Antimalarials” (ACS Infect Dis, 2020).)
